Source: PubChem
MOR-DOR ag-1: agonists of human mu-delta opioid receptor heterodimerization. P35372+P41143. 340,000 compounds, 0.3% hits. cells, OPRM1-OPRD1 heterodimerization, luminescence. activation, % at 9.3 µM;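 further: 0% = vehicle-treated cells and 100% = reference agonist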
OPRM1-OPRD1 inv: inverse agonist of human OPRM1-OPRD1 heterodimerization | P35372+P41143 | cell-based MOR-DOR heterodimer luminescence, inverse agonism | inhibition, % at 9.3 µM | 340,000 compounds, 0.21% hits | AID 504357; in the data active means inhibition above about 22%, passing the limit was not always enough;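 further: 0% = cells with DMSO and 100% = wells without cells with DMSO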
HTR5A inv ctr: inverse agonist of human HTR5A in OPRM1-OPRD1 counter-screen | HTR5A cell line, luminescence, inverse agonism | 340,000 compounds, 0.083% hits | inhibition, % at 9.3 µM | AID 504634; in the data active means inhibition mostly above about 23%, no sharp cut-off; inactive means mostly below about 18%;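 further: 0% = cells with DMSO and 100% = no-cell wells with DMSO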
Target sequence (P47898 whole entry, looked up): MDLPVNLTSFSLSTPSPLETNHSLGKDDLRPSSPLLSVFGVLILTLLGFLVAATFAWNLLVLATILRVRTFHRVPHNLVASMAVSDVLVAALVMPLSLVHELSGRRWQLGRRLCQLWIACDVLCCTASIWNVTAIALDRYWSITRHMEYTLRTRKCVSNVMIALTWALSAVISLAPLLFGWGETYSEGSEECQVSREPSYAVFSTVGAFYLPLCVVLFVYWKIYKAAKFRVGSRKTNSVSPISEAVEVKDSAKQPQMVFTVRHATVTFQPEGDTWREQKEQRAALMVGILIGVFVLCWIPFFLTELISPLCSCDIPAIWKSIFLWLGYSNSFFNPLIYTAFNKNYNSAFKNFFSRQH
HTR5A ag: counter-screen for OPRM1-OPRD1 agonists: human HTR5A agonism; P47898; HTR5A agonist assay, luminescence, cell-based; activation, % at 9.3 µM; 340,000 compounds, 0.61% hits; in the data active means activation mostly above about 9.5%, no sharp cut-off; inactive means mostly below about 7.6%;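 further: 0% = cells with vehicle only and 100% = reference agonist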
MOR-DOR ag-2: counter-screen for HTR5A agonists: OPRM1-OPRD1 heterodimerization agonism; activation, % at 9.3 µM; AID 504913; U2OS counter-screen cells, complementation luminescence, 3 h; shares compounds with HTR5A ag; 800 compounds, 13% hits
HTR5A ag conf: confirmation of human HTR5A agonists. shares compounds with HTR5A ag. HTR5A agonist cell assay, luminescence. activation, % at 9.3 µM. 800 compounds, 17% hits; in the data active means activation above about 17%;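 further: 0% = cells with vehicle only and 100% = full reference agonist response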
An asterisk follows results filed as active; . = not tested or not shown. Hits are enriched below; roughly 1.1% of the tested compounds scored in any of these assays. Unless noted, no stated cut-off is given here; in the data, active means activation above about 18%; inactive means the rest.

SMILES | MOR-DOR ag-1 | OPRM1-OPRD1 inv | HTR5A inv ctr | HTR5A ag | MOR-DOR ag-2 | HTR5A ag conf
CC(C(=O)OCC(=O)c1ccc([N+](=O)[O-])cc1)N1C(=O)C2C3CCC(C3)C2C1=O (configuration not stated) | -3 | 14 | 8 | -3 | . | .
Cc1cccc(NC2=C/C(=N/S(=O)(=O)c3cccs3)c3ccccc3C2=O)c1 | 11 | -56 | -6 | 2 | . | .
COc1ccc(CCNC(=O)COc2ccc(N(C)S(=O)(=O)c3ccc(C)cc3)cc2)cc1 | 0 | -1 | 1 | 16* | -1 | -4
CCOC(=O)c1ccccc1NC(=O)CSc1ccc(-c2cccnc2)nn1 | 0 | 1 | 9 | 0 | . | .
O=S(=O)(c1ccc(NCCOc2ccccc2)nc1)N1CCCC1 | -3 | 10 | -16 | 2 | . | .
Cc1cc[n+](Cc2ccccc2)c(N)c1 | -1 | 6 | -13 | 14* | 55* | -3
COc1ccc(CNC(=O)c2ccncc2)cc1 | -3 | 16 | -2 | 2 | . | .
COc1ccccc1CC(=O)Nc1cc(OC)c(NC(=O)c2ccccc2)cc1OC | 1 | -6 | 12 | -3 | . | .
CC1Oc2ccccc2N(CC(=O)Nc2ccc3c(c2)OCCO3)C1=O (configuration not stated) | -1 | 8 | -12 | -4 | . | .
Fc1ccc(C(c2nnnn2C2CCCC2)N2CCN(Cc3ccccc3)CC2)cc1 (configuration not stated) | -1 | 3 | -40 | 18* | 6 | 1
Cc1ccc(S(=O)(=O)NN=C2C3CC4CC(C3)CC2C4)cc1 | -4 | 20 | 0 | 15* | 0 | 2
Cc1ccc(OCC(=O)N(C)CC(=O)Nc2ccc(Cl)c(C(F)(F)F)c2)c([N+](=O)[O-])n1 | 2 | -6 | -37 | 15* | -3 | -6
COc1ccccc1CC(=O)Nc1ccc2nc(C)sc2c1 | 0 | -1 | -15 | 4 | . | .
O=C1CC(c2ccccc2)Sc2ccccc2N1 (configuration not stated) | -3 | 12 | -47 | 17* | 2 | 3
Cc1ccc(S(=O)(=O)NN=C2C3CC4CC(C3)CC2C4)cc1[N+](=O)[O-] | 0 | 2 | -58 | 12 | . | .
COc1ccc(C2c3c(-c4ccccc4O)n[nH]c3C(=O)N2Cc2ccco2)cc1OC (configuration not stated) | -1 | 7 | 17 | -5 | . | .
COCCSc1ccccc1C(=O)NCC1CCCO1 (configuration not stated) | -2 | 11 | 11 | 7 | . | .
O=C(c1ccco1)N1CCN(C(=O)c2ccc(-c3cccc(C(F)(F)F)c3)o2)CC1 | -1 | 9 | -92 | 35* | 0 | 23*
CCCc1[nH]n(-c2ccc([N+](=O)[O-])cc2)c(=O)c1C=NCCc1c[nH]c2ccccc12 | 1 | -7 | -44 | 20* | 5 | 5
O=C(CCC(=O)c1ccccc1)NCCc1c[nH]c2ccccc12 | -1 | 8 | -293 | 94* | 2 | 89*
COc1cc(NC(=O)c2cc(C)on2)cc(OC)c1OC | 0 | -3 | 12 | -1 | . | .
COCCN1Cc2cccc(C(=O)NCCCN3CCCC3=O)c2C1=O | 0 | -2 | -9 | 4 | . | .
CCc1ccc(CCC(=O)Nc2ncc(Cc3ccccc3Cl)s2)o1 | 3 | -18 | -59 | 17* | 22* | 12
O=C(NCCc1ccc(F)cc1)C(=O)NCC1CCCN1S(=O)(=O)c1cccs1 (configuration not stated) | 3 | -19 | -40 | 15* | 2 | 0
O=C(NCCc1c[nH]c2ccccc12)C(=O)NCC(c1ccco1)N1CCN(c2ccc(F)cc2)CC1 (configuration not stated) | 0 | 1 | -166 | 47* | 6 | 56*
SMILES | MOR-DOR ag-1 | OPRM1-OPRD1 inv | HTR5A inv ctr | HTR5A ag | MOR-DOR ag-2 | HTR5A ag conf
COc1ccc2[nH]c3c(=O)n4c(nc3c2c1)SCC4 | 0 | 3 | 1 | 0 | . | .
CCOc1ccc(S(=O)(=O)NN)cc1 | -3 | 17 | -85 | 14* | -2 | 0
CCOC(=O)c1sc(NNC(=O)c2ccc(F)cc2)nc1C | 3 | -14 | -3 | 16* | 0 | -2
CN(CCO)c1ccc(-c2nn(C)c(=O)c3ccccc23)cc1[N+](=O)[O-] | -1 | 7 | 14 | 3 | . | .
Cc1cc(N/C(=N\S(=O)(=O)c2ccc(Cl)cc2)c2ccc(F)cc2)no1 | 3 | -20 | -13 | 5 | . | .
Cc1oc(-c2ccc(Cl)cc2)nc1CN1CCC(C(=O)N2CCN(Cc3ccccc3)CC2)CC1 | 5 | -26 | -43 | 16* | 2 | 3
C=C1C(=O)OC2CC1C(O)CC(C)=CCCC(C)=CC(O)CC2C (configuration not stated) | -1 | 4 | -71 | 18* | -2 | -4
Cc1ccc(-n2cc(CNCCCn3cccn3)c(-c3cccc(C)c3)n2)cc1 | 18 | -92 | 19 | 8 | . | .
Cc1noc(C)c1CSc1nnc(-c2cccnc2)n1C1CCCCC1C (configuration not stated) | -2 | 13 | -1 | 5 | . | .
CCC1=NC(c2ccc(OC)cc2)N(O)C1(C)C (configuration not stated) | -3 | 15 | -4 | -1 | . | .
Cc1ccc(C(=O)N/C(=C\c2cccs2)C(=O)NCCc2c[nH]c3ccccc23)cc1 | 2 | -13 | -46 | 15* | 20* | 6
CCCCN(C)C(=O)c1cc2cc3ccc(OC)cc3nc2s1 | 1 | -3 | -90 | 21* | 0 | -14
CCCCOc1ccc(OCCNC(=O)C2CCCN2C(=O)Nc2ccccc2)cc1 (configuration not stated) | 1 | -5 | -50 | 17* | 14 | -2
N/C(=N\OC(=O)/C=C/c1ccccc1Cl)c1ccccn1 | 1 | -3 | 4 | 0 | . | .
CCN=c1scc(-c2cccs2)n1/N=C/c1cc(OC)ccc1O | 2 | -10 | -37 | -5 | . | .
O=C(NCCC1CCCC1)C1CCC(=O)N(CCCN2CCCC2=O)C1 (configuration not stated) | -1 | 7 | -16 | 4 | . | .
CCCC(=O)Nc1cccc(NC(=O)c2cccc([N+](=O)[O-])c2C)c1 | -1 | 6 | 11 | 2 | . | .
NNS(=O)(=O)c1ccc(Sc2ccccn2)c([N+](=O)[O-])c1 | -3 | 15 | 15 | 15* | 0 | 13
O=[N+]([O-])c1ccc(N2CCN(c3ccccc3)CC2)nc1 | -2 | 11 | 2 | 0 | . | .
O=S(=O)(c1cnc(Cl)c(Cl)c1)N1CCc2ccccc21 | 5 | -30 | -46 | 16* | 121* | -1
O=C(N/N=C/c1cccc(O)c1)c1csc2ccccc12 | 3 | -11 | 13 | 1 | . | .
COc1ccc(NC(=O)O/N=C2/CCCc3ccc(OC)cc32)cc1 | -2 | 12 | -69 | 19* | 2 | 28*
COc1nc(-c2ccccc2)ccc1-c1noc(-c2cccs2)n1 | -3 | 18 | -23 | 19* | 2 | -2
COc1ccc(C(=O)CCC(=O)NCCc2c[nH]c3ccccc23)cc1 | -4 | 20 | -156 | 44* | 0 | 42*
